Measured values reported in publication PMC11006913.
Changes are numbered by the printed parent chain.

Key:
Experiment in all cases: PBM; 200 nM protein, PBS
Details in all cases: dsDNA, one strand shown
SIX6 [1] = biological target: T1, SIX6 (Homo sapiens, UniProt O95475 114-200, L167I)
T1 sequence: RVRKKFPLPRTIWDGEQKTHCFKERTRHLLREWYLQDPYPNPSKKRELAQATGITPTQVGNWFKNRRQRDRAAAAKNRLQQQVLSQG

SIX6 [2] = biological target: T2, SIX6 (Homo sapiens, UniProt O95475 114-200, L143V)
T2 sequence: T1 sequence with L30V, I54L

SIX6 [3] = biological target: T3, SIX6 (Homo sapiens, UniProt O95475 114-200, H141N)
T3 sequence: T1 sequence with H28N, I54L

SIX6 [4] = biological target: T4, SIX6 (Homo sapiens, UniProt O95475 114-200, T165P)
T4 sequence: T1 sequence with T52P, I54L

SIX6 [5] = biological target: T5, SIX6 (Homo sapiens, UniProt O95475 114-200, L167M)
T5 sequence: T1 sequence with I54M

SIX6 [6] = biological target: T6, SIX6 (Homo sapiens, UniProt O95475 114-200, L143M)
T6 sequence: T1 sequence with L30M, I54L

SIX6 [7] = biological target: T7, SIX6 (Homo sapiens, UniProt O95475 114-200, L143I)
T7 sequence: T1 sequence with L30I, I54L

SIX6 [8] = biological target: T8, SIX6 (Homo sapiens, UniProt O95475 114-200, T165G)
T8 sequence: T1 sequence with T52G, I54L

SIX6 [9] = biological target: T9, SIX6 (Homo sapiens, UniProt O95475 114-200, T139Q)
T9 sequence: T1 sequence with T26Q, I54L

SIX6 [10] = biological target: T10, SIX6 (Homo sapiens, UniProt O95475 114-200, T165A)
T10 sequence: T1 sequence with T52A, I54L

SIX6 [11] = biological target: T11, SIX6 (Homo sapiens, UniProt O95475 114-200, L167V)
T11 sequence: T1 sequence with I54V

SIX6 [12] = biological target: T12, SIX6 (Homo sapiens, UniProt O95475 114-200)
T12 sequence: T1 sequence with I54L

SIX6 [13] = biological target: T13, SIX6 (Homo sapiens, UniProt O95475 114-200, T165I)
T13 sequence: T1 sequence with T52I, I54L

ATACACCA
binding signal (SIX6 [1]): 10.4 upbm affinity estimate (log intensity, higher = more binding, comparable within an allelic series) | binding signal (SIX6 [2]): 10.1 upbm affinity estimate (log intensity, higher = more binding, comparable within an allelic series) | binding signal (SIX6 [3]): 10.6 upbm affinity estimate (log intensity, higher = more binding, comparable within an allelic series) | binding signal (SIX6 [4]): 9.67 upbm affinity estimate (log intensity, higher = more binding, comparable within an allelic series) | binding signal (SIX6 [5]): 10.2 upbm affinity estimate (log intensity, higher = more binding, comparable within an allelic series) | binding signal (SIX6 [6]): 10.4 upbm affinity estimate (log intensity, higher = more binding, comparable within an allelic series) | binding signal (SIX6 [7]): 10.2 upbm affinity estimate (log intensity, higher = more binding, comparable within an allelic series) | binding signal (SIX6 [8]): 10.8 upbm affinity estimate (log intensity, higher = more binding, comparable within an allelic series) | binding signal (SIX6 [9]): 10.8 upbm affinity estimate (log intensity, higher = more binding, comparable within an allelic series) | binding signal (SIX6 [10]): 10.6 upbm affinity estimate (log intensity, higher = more binding, comparable within an allelic series) | binding signal (SIX6 [11]): 10.2 upbm affinity estimate (log intensity, higher = more binding, comparable within an allelic series) | binding signal (SIX6 [12]): 10.5 upbm affinity estimate (log intensity, higher = more binding, comparable within an allelic series) | binding signal (SIX6 [13]): 10.5 upbm affinity estimate (log intensity, higher = more binding, comparable within an allelic series)

ATGATACA
binding signal (SIX6 [1]): 11.3 upbm affinity estimate (log intensity, higher = more binding, comparable within an allelic series) | binding signal (SIX6 [2]): 10.5 upbm affinity estimate (log intensity, higher = more binding, comparable within an allelic series) | binding signal (SIX6 [3]): 11.3 upbm affinity estimate (log intensity, higher = more binding, comparable within an allelic series) | binding signal (SIX6 [4]): 9.98 upbm affinity estimate (log intensity, higher = more binding, comparable within an allelic series) | binding signal (SIX6 [5]): 10.8 upbm affinity estimate (log intensity, higher = more binding, comparable within an allelic series) | binding signal (SIX6 [6]): 11.1 upbm affinity estimate (log intensity, higher = more binding, comparable within an allelic series) | binding signal (SIX6 [7]): 10.5 upbm affinity estimate (log intensity, higher = more binding, comparable within an allelic series) | binding signal (SIX6 [8]): 11.3 upbm affinity estimate (log intensity, higher = more binding, comparable within an allelic series) | binding signal (SIX6 [9]): 11.2 upbm affinity estimate (log intensity, higher = more binding, comparable within an allelic series) | binding signal (SIX6 [10]): 11.2 upbm affinity estimate (log intensity, higher = more binding, comparable within an allelic series) | binding signal (SIX6 [11]): 11.1 upbm affinity estimate (log intensity, higher = more binding, comparable within an allelic series) | binding signal (SIX6 [12]): 11.1 upbm affinity estimate (log intensity, higher = more binding, comparable within an allelic series) | binding signal (SIX6 [13]): 11.1 upbm affinity estimate (log intensity, higher = more binding, comparable within an allelic series)

GAAAGCGC
binding signal (SIX6 [1]): 8.91 upbm affinity estimate (log intensity, higher = more binding, comparable within an allelic series) | binding signal (SIX6 [2]): 8.99 upbm affinity estimate (log intensity, higher = more binding, comparable within an allelic series) | binding signal (SIX6 [3]): 8.85 upbm affinity estimate (log intensity, higher = more binding, comparable within an allelic series) | binding signal (SIX6 [4]): 9.04 upbm affinity estimate (log intensity, higher = more binding, comparable within an allelic series) | binding signal (SIX6 [5]): 8.97 upbm affinity estimate (log intensity, higher = more binding, comparable within an allelic series) | binding signal (SIX6 [6]): 8.96 upbm affinity estimate (log intensity, higher = more binding, comparable within an allelic series) | binding signal (SIX6 [7]): 8.97 upbm affinity estimate (log intensity, higher = more binding, comparable within an allelic series) | binding signal (SIX6 [8]): 9 upbm affinity estimate (log intensity, higher = more binding, comparable within an allelic series) | binding signal (SIX6 [9]): 9 upbm affinity estimate (log intensity, higher = more binding, comparable within an allelic series) | binding signal (SIX6 [10]): 9.02 upbm affinity estimate (log intensity, higher = more binding, comparable within an allelic series) | binding signal (SIX6 [11]): 8.93 upbm affinity estimate (log intensity, higher = more binding, comparable within an allelic series) | binding signal (SIX6 [12]): 8.96 upbm affinity estimate (log intensity, higher = more binding, comparable within an allelic series) | binding signal (SIX6 [13]): 8.97 upbm affinity estimate (log intensity, higher = more binding, comparable within an allelic series)

GATACATA
binding signal (SIX6 [1]): 11.1 upbm affinity estimate (log intensity, higher = more binding, comparable within an allelic series) | binding signal (SIX6 [2]): 10.4 upbm affinity estimate (log intensity, higher = more binding, comparable within an allelic series) | binding signal (SIX6 [3]): 11 upbm affinity estimate (log intensity, higher = more binding, comparable within an allelic series) | binding signal (SIX6 [4]): 10 upbm affinity estimate (log intensity, higher = more binding, comparable within an allelic series) | binding signal (SIX6 [5]): 10.7 upbm affinity estimate (log intensity, higher = more binding, comparable within an allelic series) | binding signal (SIX6 [6]): 10.9 upbm affinity estimate (log intensity, higher = more binding, comparable within an allelic series) | binding signal (SIX6 [7]): 10.4 upbm affinity estimate (log intensity, higher = more binding, comparable within an allelic series) | binding signal (SIX6 [8]): 11 upbm affinity estimate (log intensity, higher = more binding, comparable within an allelic series) | binding signal (SIX6 [9]): 11.1 upbm affinity estimate (log intensity, higher = more binding, comparable within an allelic series) | binding signal (SIX6 [10]): 11 upbm affinity estimate (log intensity, higher = more binding, comparable within an allelic series) | binding signal (SIX6 [11]): 10.8 upbm affinity estimate (log intensity, higher = more binding, comparable within an allelic series) | binding signal (SIX6 [12]): 10.9 upbm affinity estimate (log intensity, higher = more binding, comparable within an allelic series) | binding signal (SIX6 [13]): 10.8 upbm affinity estimate (log intensity, higher = more binding, comparable within an allelic series)

CGCAACCG
binding signal (SIX6 [1]): 9.24 upbm affinity estimate (log intensity, higher = more binding, comparable within an allelic series) | binding signal (SIX6 [2]): 9.05 upbm affinity estimate (log intensity, higher = more binding, comparable within an allelic series) | binding signal (SIX6 [3]): 9.23 upbm affinity estimate (log intensity, higher = more binding, comparable within an allelic series) | binding signal (SIX6 [4]): 9.03 upbm affinity estimate (log intensity, higher = more binding, comparable within an allelic series) | binding signal (SIX6 [5]): 9.16 upbm affinity estimate (log intensity, higher = more binding, comparable within an allelic series) | binding signal (SIX6 [6]): 9.07 upbm affinity estimate (log intensity, higher = more binding, comparable within an allelic series) | binding signal (SIX6 [7]): 9.2 upbm affinity estimate (log intensity, higher = more binding, comparable within an allelic series) | binding signal (SIX6 [8]): 9.18 upbm affinity estimate (log intensity, higher = more binding, comparable within an allelic series) | binding signal (SIX6 [9]): 9.31 upbm affinity estimate (log intensity, higher = more binding, comparable within an allelic series) | binding signal (SIX6 [10]): 9.14 upbm affinity estimate (log intensity, higher = more binding, comparable within an allelic series) | binding signal (SIX6 [11]): 9.12 upbm affinity estimate (log intensity, higher = more binding, comparable within an allelic series) | binding signal (SIX6 [12]): 9.2 upbm affinity estimate (log intensity, higher = more binding, comparable within an allelic series) | binding signal (SIX6 [13]): 9.15 upbm affinity estimate (log intensity, higher = more binding, comparable within an allelic series)

ATGTATCA
binding signal (SIX6 [1]): 11.4 upbm affinity estimate (log intensity, higher = more binding, comparable within an allelic series) | binding signal (SIX6 [2]): 10.6 upbm affinity estimate (log intensity, higher = more binding, comparable within an allelic series) | binding signal (SIX6 [3]): 11.5 upbm affinity estimate (log intensity, higher = more binding, comparable within an allelic series) | binding signal (SIX6 [4]): 10.1 upbm affinity estimate (log intensity, higher = more binding, comparable within an allelic series) | binding signal (SIX6 [5]): 11 upbm affinity estimate (log intensity, higher = more binding, comparable within an allelic series) | binding signal (SIX6 [6]): 11.2 upbm affinity estimate (log intensity, higher = more binding, comparable within an allelic series) | binding signal (SIX6 [7]): 10.6 upbm affinity estimate (log intensity, higher = more binding, comparable within an allelic series) | binding signal (SIX6 [8]): 11.5 upbm affinity estimate (log intensity, higher = more binding, comparable within an allelic series) | binding signal (SIX6 [9]): 11.3 upbm affinity estimate (log intensity, higher = more binding, comparable within an allelic series) | binding signal (SIX6 [10]): 11.4 upbm affinity estimate (log intensity, higher = more binding, comparable within an allelic series) | binding signal (SIX6 [11]): 11.2 upbm affinity estimate (log intensity, higher = more binding, comparable within an allelic series) | binding signal (SIX6 [12]): 11.2 upbm affinity estimate (log intensity, higher = more binding, comparable within an allelic series) | binding signal (SIX6 [13]): 11.3 upbm affinity estimate (log intensity, higher = more binding, comparable within an allelic series)
